The record followed here is PubChem BioAssay AID624330 (Southern Research Specialized Biocontainment Screening …, 2012).

Molecules are shown by their SMILES. Hit rate of the full screen: of about 340,000 compounds, about 2,100 (0.62%) were called active. Only a sample is shown. Potency and affinity values are given separately. Values without a mark were called inactive.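 How the source made its calls: active means first-screen hits whose inhibition reached a set limit at any dose in the follow-up dose series; inconclusive means inhibition above the set first-screen limit but never retested; inactive means the rest.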

Sequence of Rac GTPase-activating protein 1 (Homo sapiens) (Q9H0H5 whole entry, looked up): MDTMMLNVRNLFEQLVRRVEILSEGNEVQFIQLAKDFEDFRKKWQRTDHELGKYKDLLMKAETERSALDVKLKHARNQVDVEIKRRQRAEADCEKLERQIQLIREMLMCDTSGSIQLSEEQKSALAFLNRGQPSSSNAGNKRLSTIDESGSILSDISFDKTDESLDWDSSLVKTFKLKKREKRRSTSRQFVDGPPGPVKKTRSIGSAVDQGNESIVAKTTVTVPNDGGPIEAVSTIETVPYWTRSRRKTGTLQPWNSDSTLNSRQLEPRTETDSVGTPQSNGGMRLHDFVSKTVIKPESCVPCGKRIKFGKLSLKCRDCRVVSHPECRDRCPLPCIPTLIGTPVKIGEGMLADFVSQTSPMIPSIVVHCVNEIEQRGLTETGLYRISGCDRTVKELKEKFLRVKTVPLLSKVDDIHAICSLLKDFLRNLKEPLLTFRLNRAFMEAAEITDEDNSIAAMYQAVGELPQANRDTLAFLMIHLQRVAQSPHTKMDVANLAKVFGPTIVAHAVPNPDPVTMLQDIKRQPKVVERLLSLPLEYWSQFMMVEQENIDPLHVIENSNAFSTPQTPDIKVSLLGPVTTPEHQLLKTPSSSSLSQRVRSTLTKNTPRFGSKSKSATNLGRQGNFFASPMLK

This test concerns the target Rac GTPase-activating protein 1 (Homo sapiens) (UniProt Q9H0H5). In words: blockers of MgcRacGAP-driven Rac1 GTP hydrolysis – biochemical, ADP Hunter fluorescence, primary and confirmatory, confirmation (AID 624330).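 Further: fluorescence reports GDP produced by GAP-driven GTP hydrolysis.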 The following applies: MgcRacGAP-stimulated Rac1 GTP hydrolysis, at 30 µM, stronger effect = higher value, GST-tagged Rac1 F28L mutant substrate.
As to `COc1ccccc1CN1CC(C(=O)NCC2(O)CCCCC2)CCC1=O` (configuration not stated), the inhibition is -29.3%.

As to `ONC=Nc1cccc2nonc12`, the inhibition was 4.4%.

As for `Cc1ccccc1NC(=O)COC(=O)c1cccc(S(=O)(=O)N2CCCCC2)c1`, the inhibition was 0.63%.

Regarding `COc1ccc(CCN(C(=O)C(F)(F)F)C(C(=O)NC2CCCCC2)c2ccc(C)s2)cc1OC` (configuration not stated), the inhibition is 4.06%.

In the case of `Cc1ccc(S(=O)(=O)N2CCN(C(=O)N(C)C)CC2)cc1`, the inhibition is 2.84%.

In the case of `O=C(Nn1cnc2ccccc2c1=O)c1ccc(Cl)c([N+](=O)[O-])c1`, the inhibition is 9.36%.

Turning to `COn1c(-n2nc(C)cc2C)nc2ccccc2c1=O`, the inhibition was 3.26%.

Regarding `O=C(COc1ccccc1)N1CCCC1`, the inhibition is 2.28%.

Regarding `CS(=O)(=O)N1CCN(CC2CC3C=CC2C3)CC1` (configuration not stated), the inhibition is 26.4%.

Turning to `CCS(=O)(=O)N1CCN(CC2CC3C=CC2C3)CC1` (configuration not stated), the inhibition was 3.64%.

With `O=C(COc1ccccc1)N1CCN(C(=O)COc2ccccc2)CC1`, the inhibition is 2.47%.

Take `S=C(Cc1ccccc1)NCCc1ccccc1`: the inhibition was 9.14%.

Consider `Cc1noc(C)c1N=Nc1ccc(Br)cc1C(=O)O`, for which the inhibition was 4.04%.

As for `O=C(NCc1ccc(Cl)cc1)c1ccncc1`, the inhibition is 6.54%.

Regarding `O=C(COn1nnc2ccc(S(=O)(=O)N3CCOCC3)cc21)NCc1cccc(Cl)c1`, the inhibition was 13.7%.

Take `COc1cc(C(=O)C(=O)c2cc(OC)c(O)c(OC)c2)cc(OC)c1O`: the inhibition is 7.13%.

Consider `COc1cc(Cc2cc(OC)c(O)c(OC)c2)cc(OC)c1O`, for which the inhibition was 6.74%.

As for `Cc1ccc(S(=O)(=O)N2CCOCC2)cc1C(=O)Nc1nc(-c2ccccn2)cs1`, the inhibition was 13.7%.

With `CCOc1ccc(S(=O)(=O)N2CCN(CC)CC2)cc1NC(=O)c1ccccc1F`, the inhibition is 0.51%.

For the compound `CCOc1cc(NC(=O)c2ccccc2OC)c(OCC)cc1NC(=O)c1ccccc1`, the inhibition was -3.11%.

In the case of `CCn1c(C)cc(/C=C2/SC(=O)N(CC(=O)N3CCCC3)C2=O)c1C`, the inhibition was 8.19%.

In the case of `Cn1cnc2c1c(=O)n(Cc1cccc(Br)c1)c(=O)n2C`, the inhibition was 0.32%.

In the case of `COc1c2ccoc2cc2oc(C)cc(=O)c12`, the inhibition was 6.29%.

For the compound `O=c1cc(-c2ccccc2)oc2cc(O)c(O)c(O)c12`, the inhibition was -59.8%.

For the compound `COc1cc2c(cc1OC)CN(CC(=O)Nc1ccccc1C(=O)NC1CC1)CC2`, the inhibition is -6.05%.

As to `CCOC(=O)c1sc(N2C(=O)C(O)=C(C(=O)c3ccco3)C2c2ccc(C)o2)nc1C` (configuration not stated), the inhibition is 12.2%.

As for `CN=C1S/C(=C\c2ccc(Cl)cc2)C(=O)N1C`, the inhibition is 3.04%.

On to `CN=C1S/C(=C\c2ccc(SC)cc2)C(=O)N1C`, for which the inhibition was 7.27%.

For `O=C1COc2ccc(C(=O)COC(=O)Cc3ccc(Cl)cc3)cc2N1`, the inhibition is 9.6%.

Regarding `COc1ccc(C2NC(c3ccc(OC)c(OC)c3OC)C(C)C(=O)C2C)c(OC)c1OC` (configuration not stated), the inhibition is 1.64%.

For `COc1ccccc1C1NC(c2ccccc2OC)C(C)C(=O)C1C` (configuration not stated), the inhibition is -2.35%.

With `O=C(N/N=C/c1ccc(N2CCOCC2)c([N+](=O)[O-])c1)c1ccc(F)cc1`, the inhibition was 7.08%.

Take `CCOc1ccc(C=NNc2ccc(S(=O)(=O)Nc3ccccc3C(=O)O)cc2[N+](=O)[O-])cc1`: the inhibition is 15.4%.

In the case of `CCOc1ccc(C=NNc2ccc(S(=O)(=O)Nc3ccccc3C(=O)O)cc2[N+](=O)[O-])cc1OC`, the inhibition was 10%.

For `CC(=O)Nc1ccc(C=NNc2ccc(S(=O)(=O)Nc3ccccc3C(=O)O)cc2[N+](=O)[O-])cc1`, the inhibition is 15.7%.

Turning to `O=C(O)c1ccccc1NS(=O)(=O)c1ccc(NN=Cc2ccc(F)cc2)c([N+](=O)[O-])c1`, the inhibition is 6.4%.

Regarding `CCOCCCNC(=O)c1cc2cc3cc(OC)ccc3nc2o1`, the inhibition was 11.9%.

In the case of `CCc1nc(SCC(=O)NNC(=O)c2ccc(OC)cc2)c2ccccc2n1`, the inhibition is -0.86%.

With `CN(Cc1ccccc1)C(=O)CCC1CCN(C(=O)c2ccccc2C(F)(F)F)CC1`, the inhibition was -5.88%.

As for `COc1ccc(NC(=O)CS(=O)CC(=O)Nc2ccc(OC)c(OC)c2)cc1` (configuration not stated), the inhibition is -4.61%.

On to `O=C(COC(=O)CC1CC2CCC1C2)Nc1ccc(Cl)c(S(=O)(=O)N2CCOCC2)c1` (configuration not stated), for which the inhibition is 6.02%.

As for `CCN1CCN(C(=O)c2ccc(C)c(S(=O)(=O)Nc3cccc(C)c3)c2)CC1`, the inhibition is 3.11%.

`O=C(c1ccc(Cn2cc(Br)cn2)cc1)N1N=C(C(F)F)CC1(O)C(F)F` (configuration not stated): the inhibition was 0.1%.

As to `CCCc1nc(NCc2ccncc2)c2nnn(Cc3ccccc3F)c2n1`, the inhibition was 10.9%.

On to `COc1cc2c(cc1NC(=O)Nc1ccccc1)oc1ccccc12`, for which the inhibition is -0.72%.

Turning to `COc1ccc(CNC(=O)Nc2cccc(C(F)(F)F)c2)cc1OC`, the inhibition is 6.37%.

For `COc1cc2c(cc1NC(=O)Nc1ccc(C)cc1)oc1ccccc12`, the inhibition was 2.58%.

As to `COc1cc2c(cc1NC(=O)Nc1cccc(C)c1)oc1ccccc12`, the inhibition was 9.41%.

In the case of `COc1cccc(NC(=O)CN2C(=O)NC(C)(c3ccc(C)cc3)C2=O)c1` (configuration not stated), the inhibition is 6.36%.

On to `COc1ccccc1Nc1nc(N)nc(CSc2nncn2C)n1`, for which the inhibition is 5.08%.

Consider `CC(=O)c1ccc(NC(=O)CSc2nc(Nc3ccccc3)nc(N3CCOCC3)n2)cc1`, for which the inhibition was 8.08%.

As for `Cc1ccc(CNC(=O)C2CCCC2)cc1`, the inhibition was 6.2%.

`CCN(CC)c1ccc(CN2CCC(C(=O)NCc3ccc(C)cc3)CC2)cc1`: the inhibition was 36.2%.

For the compound `COc1ccc(CCNc2ccc(S(=O)(=O)N3CCN(C)CC3)cc2[N+](=O)[O-])cc1`, the inhibition is 1.77%.

For `CC(/C=C1\N=C(SCc2ccccc2)SC1=O)=C\c1ccccc1`, the inhibition is 3%.

For the compound `COc1ccc(/C(C)=N/NC(=O)CNC(=O)/C=C\c2ccco2)cc1`, the inhibition is 1.11%.

Take `C/C(=N/NC(=O)CNC(=O)/C=C/c1ccco1)c1ccc(Cl)cc1`: the inhibition is 18.5%.

As to `COCCCN(CC(=O)Nc1ccc(N2CCOCC2)cc1)S(=O)(=O)c1ccccc1`, the inhibition is 5.72%.

Take `CCn1c(SC(C)C)nnc1-c1c[nH]c2ccccc12`: the inhibition is 7.88%.

Regarding `C=CCn1c(SCC(=O)O)nnc1-c1ccccc1`, the inhibition was -4.43%.

As for `C=CCn1c(SCC(N)=O)nnc1-c1ccccc1O`, the inhibition was 4.07%.

For the compound `CC(C)Sc1nc2sc(-c3ccccc3)cc2c(=O)n1N`, the inhibition was 11.4%.
